Assay [1] in a line: ATG_CMV_CIS: Attagene CIS-FACTORIAL HepG2 Assay for human CMV (Internal Marker) (AID 2282928; active = hit-call score of the fitted dose curve at least 0.9, where 1 is the maximum; inactive = score below 0.9;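 note: endpoint acts as a background internal control marker rather than a target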). Conditions: HepG2 CMV promoter reporter, transcription factor profiling; actives raise or lower the signal. In a few lines:
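CMV internal-marker background readout in transiently transfected HepG2 cells bearing cis-regulated reporter units. Reporter mRNA is measured 24 h after dosing by RT-PCR and capillary electrophoresis, with bidirectional fitting against DMSO.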

The nature of assay [2]: ATG_Ets_CIS: Attagene CIS-FACTORIAL HepG2 Assay for human Erythroblast Transformation Specific (ETS) (AID 2282941; active = hit-call score of the fitted dose curve at least 0.9, where 1 is the maximum; inactive = score below 0.9). As to conditions: HepG2 ETS cis-reporter transcription, actives raise or lower the signal. In a few lines: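 HepG2 cells transfected with multiple cis-regulated reporter units measuring endogenous ETS-driven transcription, 24 h after dosing. Reporter mRNA quantified by RT-PCR with capillary electrophoresis; bidirectional fit relative to DMSO.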

Assay [3] has as its target Hepatocyte nuclear factor 3-beta (Homo sapiens) (UniProt Q9Y261). Briefly: ATG_FoxA2_CIS: Attagene CIS-FACTORIAL HepG2 Assay for human Forkhead box A2 (FOXA2) (AID 2282942; active = hit-call score of the fitted dose curve at least 0.9, where 1 is the maximum; inactive = score below 0.9). As to conditions: HepG2 cis-reporter transcription factor activity, 24 h; actives raise or lower the signal. The gist of the method: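 Multiplexed cis-element reporter assay in transiently transfected HepG2. Twenty-four hours post-dosing, RNA was reverse-transcribed, amplified, FAM-labelled, HpaI-digested and separated by CE. Activity gain or loss relative to DMSO.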

Assay [4] can be described thus: ATG_FoxO_CIS: Attagene CIS-FACTORIAL HepG2 Assay for human Forkhead box O (FoxO) (AID 2282943; active = hit-call score of the fitted dose curve at least 0.9, where 1 is the maximum; inactive = score below 0.9). Conditions: HepG2 Attagene cis-reporter, FoxO element, mRNA; actives raise or lower the signal. In a few lines:
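Values reflect reporter mRNA induction or loss in HepG2 cells 24 h post-dosing, fitted bidirectionally with DMSO as negative control and baseline. Detection used RT-PCR and fluorescence capillary electrophoresis.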

The nature of assay [5]: ATG_PPRE_CIS: Attagene CIS-FACTORIAL HepG2 Assay for human Peroxisome Proliferator-activated Response Element (PPRE) (AID 2282958; active = hit-call score of the fitted dose curve at least 0.9, where 1 is the maximum; inactive = score below 0.9). Conditions: HepG2 PPRE cis-element reporter, Attagene transcription factor profiling; actives raise or lower the signal. The gist of the method: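 DMSO served as negative control and baseline for bidirectional curve fitting. Signal came from PPRE-regulated reporter mRNA in HepG2 cells, measured 24 h post-dosing by RT-PCR, 6-FAM primer extension and capillary electrophoresis.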

Assay [6] can be described thus: ATG_SREBP_CIS: Attagene CIS-FACTORIAL HepG2 Assay for human Sterol Regulatory Element Binding (SREBP) (AID 2282962; active = hit-call score of the fitted dose curve at least 0.9, where 1 is the maximum; inactive = score below 0.9). Conditions: HepG2 Attagene cis-factorial SREBP reporter, mRNA; actives raise or lower the signal. In a few lines:
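HepG2 cells transiently transfected with multiplexed cis-promoter reporter units sensing endogenous transcription factors; reporter mRNA measured 24 h after dosing by RT-PCR, 6-FAM labeling, HpaI digestion and capillary electrophoresis. Bidirectional fit versus DMSO.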

For assay [7], the target named is Oxysterols receptor LXR-beta (Homo sapiens) (UniProt P55055). Briefly: ATG_LXRb_TRANS: Attagene TRANS-FACTORIAL HepG2 Assay for human Liver X Receptor beta (LXRb) (AID 2282981). Conditions: HepG2 Attagene TRANS GAL4-LXRb reporter, mRNA. The gist of the method:
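In this TRANS format, exogenous chimeric NR-Gal4 protein activity, not endogenous factors, drives reporter expression in transfected human HepG2 cells. Exposure lasted 24 h; reporter mRNA was read by fluorescent capillary electrophoresis.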

The target of assay [8] is Hepatocyte nuclear factor 4-alpha (Homo sapiens) (UniProt P41235). Nature of the assay: ATG_HNF4a_TRANS: Attagene TRANS-FACTORIAL HepG2 Assay for human Hepatocyte Nuclear Factor 4 alpha (HNF4a) (AID 2282982). As to conditions: HepG2 HNF4a transactivation reporter, mRNA readout. In a few lines: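 Cells used were human HepG2, transiently carrying GAL4-UAS reporter units read out against exogenous NR-GAL4 chimeras. Reporter transcript levels after 24 h dosing were quantified by fluorescent RT-PCR and capillary electrophoresis.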
Chain of Hepatocyte nuclear factor 4-alpha (Homo sapiens) (P41235 whole entry, looked up, the tested form may be a part): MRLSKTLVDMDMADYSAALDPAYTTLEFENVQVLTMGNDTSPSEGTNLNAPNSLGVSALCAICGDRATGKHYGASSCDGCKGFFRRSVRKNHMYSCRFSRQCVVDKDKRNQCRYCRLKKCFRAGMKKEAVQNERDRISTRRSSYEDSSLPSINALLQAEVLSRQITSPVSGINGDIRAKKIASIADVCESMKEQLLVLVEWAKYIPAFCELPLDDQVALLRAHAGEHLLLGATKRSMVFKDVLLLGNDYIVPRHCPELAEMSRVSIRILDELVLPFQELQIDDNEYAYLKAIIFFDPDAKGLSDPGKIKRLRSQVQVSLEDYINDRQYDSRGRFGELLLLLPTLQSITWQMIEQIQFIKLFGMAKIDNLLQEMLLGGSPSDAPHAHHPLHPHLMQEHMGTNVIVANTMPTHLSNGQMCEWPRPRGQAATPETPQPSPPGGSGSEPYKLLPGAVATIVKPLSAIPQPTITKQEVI

Assay [9] deals with human Peroxisome Proliferator-activated Receptor alpha (PPARa), PPARA (gene 5465) (UniProt Q07869). Nature of the assay: ATG_PPARa_TRANS: Attagene TRANS-FACTORIAL HepG2 Assay for human Peroxisome Proliferator-activated Receptor alpha (PPARa) (AID 2283001).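 For AC50: potency for gain of reporter signal over DMSO so agonist or activator.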 The gist of the method: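 Gain-of-signal endpoint: reporter mRNA induction relative to DMSO, detected by fluorescent RT-PCR and capillary electrophoresis. HepG2 cells transiently carried GAL4-UAS-driven reporter units plus NR-Gal4 fusion; exposure lasted 24 h.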
Chain of human Peroxisome Proliferator-activated Receptor alpha (PPARa), PPARA (gene 5465) (Q07869 whole entry, looked up, the tested form may be a part): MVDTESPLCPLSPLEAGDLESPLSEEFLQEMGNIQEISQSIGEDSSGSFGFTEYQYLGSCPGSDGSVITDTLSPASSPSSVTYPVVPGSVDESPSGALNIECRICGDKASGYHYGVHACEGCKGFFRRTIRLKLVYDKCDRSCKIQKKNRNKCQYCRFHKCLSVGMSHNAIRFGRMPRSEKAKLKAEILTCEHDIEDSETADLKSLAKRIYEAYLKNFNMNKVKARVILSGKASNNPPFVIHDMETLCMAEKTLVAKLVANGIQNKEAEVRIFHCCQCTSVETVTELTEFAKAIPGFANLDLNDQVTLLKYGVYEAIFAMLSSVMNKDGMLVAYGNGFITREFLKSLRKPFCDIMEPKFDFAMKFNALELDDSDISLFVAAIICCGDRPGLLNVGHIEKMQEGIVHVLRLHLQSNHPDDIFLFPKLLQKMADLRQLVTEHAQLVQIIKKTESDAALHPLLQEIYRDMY

In assay [10] the target is Retinoic acid receptor RXR-alpha (Homo sapiens) (UniProt P19793). Briefly: ATG_RXRa_TRANS: Attagene TRANS-FACTORIAL HepG2 Assay for human Retinoid X Receptor alpha (RXRa) (AID 2283012). The gist of the method:
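Transient transfection of human HepG2 with multiple GAL4-UAS reporter constructs; 24 h compound exposure; total RNA isolated, reverse-transcribed, PCR-amplified, 6-FAM labelled, HpaI-cut, resolved by capillary electrophoresis. Positive-direction fit versus DMSO.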

In assay [11] the target is human Thyroid Receptor alpha (THRa1), THRA (gene 7067) (UniProt P10827). Briefly: ATG_THRa1_TRANS: Attagene TRANS-FACTORIAL HepG2 Assay for human Thyroid Receptor alpha (THRa1) (AID 2283014). The gist of the method: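 Reporter transcript induction, read by capillary electrophoresis of 6-FAM-labelled RT-PCR products, reflects activity of a transfected THRa1-Gal4 fusion in HepG2 liver cells. Cells were dosed for 24 h; activity was fitted in the positive direction against DMSO.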
Chain of human Thyroid Receptor alpha (THRa1), THRA (gene 7067) (P10827 whole entry, looked up, the tested form may be a part): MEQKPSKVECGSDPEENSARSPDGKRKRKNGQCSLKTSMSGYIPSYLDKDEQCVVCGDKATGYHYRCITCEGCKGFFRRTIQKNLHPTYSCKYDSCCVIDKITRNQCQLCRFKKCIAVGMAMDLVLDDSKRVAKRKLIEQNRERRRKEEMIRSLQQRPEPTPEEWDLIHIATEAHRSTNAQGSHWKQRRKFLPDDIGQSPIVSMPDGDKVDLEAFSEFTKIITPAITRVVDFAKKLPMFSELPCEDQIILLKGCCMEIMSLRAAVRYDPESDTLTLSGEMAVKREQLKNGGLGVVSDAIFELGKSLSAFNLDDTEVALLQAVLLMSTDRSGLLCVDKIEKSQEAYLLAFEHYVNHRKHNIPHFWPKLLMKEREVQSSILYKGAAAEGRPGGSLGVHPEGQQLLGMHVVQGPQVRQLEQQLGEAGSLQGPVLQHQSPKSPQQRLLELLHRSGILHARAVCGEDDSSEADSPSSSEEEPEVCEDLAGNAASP

A short description of assay [12]: ATG_AP_1_CIS: Attagene CIS-FACTORIAL HepG2 Assay for human Activator Protein 1 (AP-1) (AID 2282931; active = hit-call score of the fitted dose curve at least 0.9, where 1 is the maximum; inactive = score below 0.9). As to conditions: HepG2 Attagene cis-factorial AP-1 reporter mRNA; actives raise or lower the signal. The gist of the method: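 We transfected HepG2 cells transiently with a set of cis-regulated reporter transcription units, dosed them for 24 h, and quantified reporter mRNA via RT-PCR and capillary electrophoresis, scoring gain or loss of signal relative to DMSO.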

The nature of assay [13]: ATG_GATA_CIS: Attagene CIS-FACTORIAL HepG2 Assay for human GATA Binding Protein (AID 2282944; active = hit-call score of the fitted dose curve at least 0.9, where 1 is the maximum; inactive = score below 0.9). Conditions: HepG2 GATA cis-element reporter, Attagene multiplex mRNA; actives raise or lower the signal. In a few lines: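 HepG2 cells transiently transfected with multiplexed cis-element reporter units reflecting endogenous transcription factor activity; reporter mRNA measured after 24 h dosing by RT-PCR, 6-FAM labeling, HpaI digestion and capillary electrophoresis. Bidirectional fitting versus DMSO baseline.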

Assay [14] addresses Paired box protein Pax-6 (Homo sapiens) (UniProt P26367). Briefly: ATG_Pax6_CIS: Attagene CIS-FACTORIAL HepG2 Assay for human Paired Box 6 (PAX6) (AID 2282956; active = hit-call score of the fitted dose curve at least 0.9, where 1 is the maximum; inactive = score below 0.9). Conditions: HepG2 CIS-FACTORIAL PAX6 reporter transcription, RNA readout; actives raise or lower the signal. The gist of the method:
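HepG2 cells transiently transfected with cis-promoter-driven multiplexed reporter units sensing endogenous transcription factor activity; 24 h chemical exposure. Reporter mRNA quantified by RT-PCR, 6-FAM labelling, HpaI digestion and capillary electrophoresis; bidirectional fit versus DMSO baseline.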

The nature of assay [15]: ATG_M_32_TRANS: Attagene TRANS-FACTORIAL HepG2 Assay for M32 Transcription Factor (Internal Marker) (AID 2282984).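 Note: transcript level of a background control reporter unit measured by RT-PCR and capillary electrophoresis.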 As to conditions: HepG2 Attagene TRANS M32 internal marker reporter. The gist of the method:
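Human hepatoma HepG2, transient MRTU transfection, 24 h treatment. RNA → RT-PCR → fluorescent primer extension → HpaI digest (2 h, 37 C) → CE. Positive-direction fit vs DMSO.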

Assay [16] addresses Cellular tumor antigen p53 (Homo sapiens) (UniProt P04637). Nature of the assay: TOX21_p53_BLA_p2_ratio: Tox21 HCT-116 p53 Agonism Beta-lactamase Assay, Ratio, Phase 2 (AID 2283592). The gist of the method:
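HCT116 p53-bla; 4000 cells/well; 5 h pre-incubation; cpd in DMSO, 217-fold dilution; 16 h 37C/5% CO2; CCF4-AM 2 h RT; Ex 405, Em 460/530 ratio; DMSO = baseline; positive fitting direction.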

Assay [17] shares this target. Nature of the assay: TOX21_p53_BLA_p5_ratio: Tox21 HCT-116 p53 Agonism Beta-lactamase Assay, Ratio, Phase 5 (AID 2283599). The gist of the method: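 HCT-116 cells carrying a p53-inducible beta-lactamase reporter were seeded at 4000 cells/well and dosed after 5 h with compound in DMSO (217-fold dilution). After 16 h at 37C, CCF4-AM substrate was added for 2 h, and the 460/530 nm emission ratio was scored as gain-of-signal versus DMSO.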

A short description of assay [18]: ATG_M_06_TRANS: Attagene TRANS-FACTORIAL HepG2 Assay for M06 Transcription Factor (Internal Marker) (AID 2282983). As to conditions: HepG2 Attagene TRANS M06 internal marker reporter. In a few lines: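 Transfect HepG2 with MRTUs → dose compounds 24 h → isolate RNA, oligo(dT) RT → PCR with reporter primers → 6-FAM primer extension → HpaI digest → CE fragment analysis. Positive direction vs DMSO.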

The target in assay [19] is Nuclear receptor subfamily 4 group A member 2 (Homo sapiens) (UniProt P43354). Briefly: ATG_NURR1_TRANS: Attagene TRANS-FACTORIAL HepG2 Assay for human Nuclear Receptor Related Protein 1 (NURR1) (AID 2282985). As to conditions: HepG2 Attagene TRANS reporter, mRNA readout. The gist of the method: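 After 24 h chemical dosing, total RNA from transiently transfected HepG2 cells was reverse-transcribed and reporter cDNA PCR-amplified, FAM-labelled and analysed by capillary electrophoresis. Activity fitted in positive direction, DMSO as negative control.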
Chain of Nuclear receptor subfamily 4 group A member 2 (Homo sapiens) (P43354 whole entry, looked up): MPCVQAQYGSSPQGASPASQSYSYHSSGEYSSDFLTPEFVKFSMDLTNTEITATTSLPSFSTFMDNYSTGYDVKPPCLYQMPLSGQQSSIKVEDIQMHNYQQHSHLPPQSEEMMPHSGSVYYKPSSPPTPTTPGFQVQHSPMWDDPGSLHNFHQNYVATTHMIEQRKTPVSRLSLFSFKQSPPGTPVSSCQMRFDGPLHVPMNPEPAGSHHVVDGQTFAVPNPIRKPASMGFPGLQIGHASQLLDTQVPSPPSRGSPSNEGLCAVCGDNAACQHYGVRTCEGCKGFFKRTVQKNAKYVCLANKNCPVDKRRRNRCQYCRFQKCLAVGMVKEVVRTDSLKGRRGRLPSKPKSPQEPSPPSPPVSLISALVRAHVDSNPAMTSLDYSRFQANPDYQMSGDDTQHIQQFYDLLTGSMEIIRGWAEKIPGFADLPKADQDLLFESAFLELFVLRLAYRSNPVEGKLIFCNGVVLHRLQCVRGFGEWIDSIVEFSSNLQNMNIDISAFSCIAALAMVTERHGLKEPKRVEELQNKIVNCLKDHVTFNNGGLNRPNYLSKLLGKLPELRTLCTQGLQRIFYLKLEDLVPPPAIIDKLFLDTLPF

Assay [20] is described as follows: TOX21_p53_BLA_p5_viability: Viability Assessment in the Tox21 HCT-116 p53 Agonism Beta-lactamase Assay, Phase 5 (AID 2283600). In a few lines: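 4000 cells/well; 5 h pre-incubation; DMSO compounds pin-transferred, 217-fold dilution; 16 h, 37C/5% CO2; CCF4-AM 2 h RT; CellTiter-Glo 30 min RT; luminescence.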

Several values for one entry are separate records, joined by “and”; a condition that tells them apart may be missing. Equal values may be shown once. Records with an inconclusive call do not appear. More than one record can exist for a structure, and the calls need not agree. Activity calls are given as the source filed them. Rule for the calls, unless noted: active = hit-call score of the fitted dose curve at least 0.9, where 1 is the maximum; inconclusive = response in the unintended direction; inactive = score below 0.9.

Chain of Hepatocyte nuclear factor 3-beta (Homo sapiens) (Q9Y261 whole entry, looked up): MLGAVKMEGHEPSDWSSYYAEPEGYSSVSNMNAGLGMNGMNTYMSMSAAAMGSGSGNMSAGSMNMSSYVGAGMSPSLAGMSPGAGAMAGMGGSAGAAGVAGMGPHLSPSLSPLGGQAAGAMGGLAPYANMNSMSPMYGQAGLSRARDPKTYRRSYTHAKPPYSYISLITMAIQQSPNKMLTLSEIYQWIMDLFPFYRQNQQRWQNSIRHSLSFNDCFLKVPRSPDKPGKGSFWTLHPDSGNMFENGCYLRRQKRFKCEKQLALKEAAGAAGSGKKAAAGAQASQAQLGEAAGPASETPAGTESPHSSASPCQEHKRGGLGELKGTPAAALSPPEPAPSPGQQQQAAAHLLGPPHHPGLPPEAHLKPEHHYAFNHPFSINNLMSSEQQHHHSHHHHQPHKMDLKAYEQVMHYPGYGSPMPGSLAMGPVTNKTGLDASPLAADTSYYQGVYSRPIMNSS
Chain of Paired box protein Pax-6 (Homo sapiens) (P26367 whole entry, looked up): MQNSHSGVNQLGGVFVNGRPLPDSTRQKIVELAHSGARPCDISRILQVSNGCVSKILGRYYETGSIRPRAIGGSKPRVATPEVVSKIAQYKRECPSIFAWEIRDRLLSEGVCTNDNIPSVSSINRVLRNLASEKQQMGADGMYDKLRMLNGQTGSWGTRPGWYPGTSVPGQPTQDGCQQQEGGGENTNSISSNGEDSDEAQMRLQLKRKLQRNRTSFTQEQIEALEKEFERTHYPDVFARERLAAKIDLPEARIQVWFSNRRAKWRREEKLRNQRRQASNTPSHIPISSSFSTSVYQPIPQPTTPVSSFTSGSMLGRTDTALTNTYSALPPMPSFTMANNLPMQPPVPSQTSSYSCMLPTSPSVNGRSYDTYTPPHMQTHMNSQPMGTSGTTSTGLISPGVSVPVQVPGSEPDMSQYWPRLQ
Chain of Oxysterols receptor LXR-beta (Homo sapiens) (P55055 whole entry, looked up, the tested form may be a part): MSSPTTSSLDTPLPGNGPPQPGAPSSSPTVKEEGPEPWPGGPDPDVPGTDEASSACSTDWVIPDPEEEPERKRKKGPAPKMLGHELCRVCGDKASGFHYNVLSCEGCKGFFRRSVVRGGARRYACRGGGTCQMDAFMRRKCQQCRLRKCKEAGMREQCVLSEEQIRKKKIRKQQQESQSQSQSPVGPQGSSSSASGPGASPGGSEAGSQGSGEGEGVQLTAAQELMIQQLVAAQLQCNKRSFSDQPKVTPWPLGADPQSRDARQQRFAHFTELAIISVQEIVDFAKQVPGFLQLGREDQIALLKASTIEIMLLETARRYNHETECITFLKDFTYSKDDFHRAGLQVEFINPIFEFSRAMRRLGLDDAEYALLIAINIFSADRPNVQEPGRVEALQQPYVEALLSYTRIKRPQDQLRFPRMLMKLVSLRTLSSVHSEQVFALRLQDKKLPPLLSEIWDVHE
Chain of Retinoic acid receptor RXR-alpha (Homo sapiens) (P19793 whole entry, looked up, the tested form may be a part): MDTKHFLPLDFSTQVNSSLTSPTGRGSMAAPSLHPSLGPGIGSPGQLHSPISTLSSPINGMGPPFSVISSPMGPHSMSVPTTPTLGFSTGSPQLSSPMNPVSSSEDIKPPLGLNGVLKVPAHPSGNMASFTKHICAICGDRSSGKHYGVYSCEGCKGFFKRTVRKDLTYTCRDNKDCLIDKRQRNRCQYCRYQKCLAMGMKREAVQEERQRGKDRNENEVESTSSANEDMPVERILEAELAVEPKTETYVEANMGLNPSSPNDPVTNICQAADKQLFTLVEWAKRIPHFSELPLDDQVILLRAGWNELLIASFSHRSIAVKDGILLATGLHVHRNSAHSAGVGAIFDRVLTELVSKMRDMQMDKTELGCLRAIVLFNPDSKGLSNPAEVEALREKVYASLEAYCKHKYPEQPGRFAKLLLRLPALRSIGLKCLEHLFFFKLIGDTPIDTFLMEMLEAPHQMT
Chain of Cellular tumor antigen p53 (Homo sapiens) (P04637 whole entry, looked up): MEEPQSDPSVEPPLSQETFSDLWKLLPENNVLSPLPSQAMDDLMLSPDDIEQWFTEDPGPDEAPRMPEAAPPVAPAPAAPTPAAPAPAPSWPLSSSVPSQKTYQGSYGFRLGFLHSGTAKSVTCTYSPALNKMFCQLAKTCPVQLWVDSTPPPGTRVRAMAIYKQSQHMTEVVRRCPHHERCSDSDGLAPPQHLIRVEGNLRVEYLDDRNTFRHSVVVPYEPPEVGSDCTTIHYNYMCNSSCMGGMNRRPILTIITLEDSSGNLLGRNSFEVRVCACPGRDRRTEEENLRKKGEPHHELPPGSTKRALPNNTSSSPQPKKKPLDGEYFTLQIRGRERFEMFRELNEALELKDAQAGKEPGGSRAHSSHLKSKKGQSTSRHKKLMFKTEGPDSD

Take `CC(C)C#N`: the result in [1], in [2], in assay [3], in assay [4], in assay [5] and in assay [6] was inactive. Further, the compound was called inactive in [7], in assay [8], in [9], in assay [10] and in assay [11].
Consider `CC(C)CCCCCCCOC(=O)c1ccccc1C(=O)OCCCCCCCC(C)C`, for which the compound was classed as inactive in assay [1], in [12], in assay [2], in assay [3], in assay [4] and in assay [13]. Also, the result in assay [14], in [6], in assay [15], in assay [10], in [11] and in assay [16] was inactive. The result in [17] was inactive.
Regarding `CC(=O)/C=C/c1ccccc1`, the result in assay [1], in [2], in assay [3], in assay [4], in [13] and in assay [5] was inactive. In addition, the outcome in [6], in [7], in assay [8], in [18], in [15] and in assay [19] was inactive. Moreover, the compound was classed as inactive in assay [10]. Also, the AC50 in assay [12] is 86.4 µM (active); in assay [14], 69 µM (active); in [9], 38.8 µM (active).
`C[C@]12CC[C@H]3[C@@H](CC[C@@]45O[C@@H]4C(O)=C(C#N)C[C@]35C)[C@@H]1CC[C@@H]2O`: the AC50 was 100 µM (active) in assay [1]; 44.2 µM (active) in assay [14]; 64.6 µM (active) and 35.9 µM (active) in assay [16]; 68.6 µM (active) in assay [17]. The outcome in assay [12], in [2], in assay [3], in [4], in assay [13] and in assay [5] was inactive. Besides, the result in assay [6], in [7], in assay [8], in [18], in assay [19] and in assay [10] was inactive. Moreover, the compound was classed as inactive in [11], in assay [17] and in assay [20].
Turning to `O=C1C(Cl)=C(Cl)C(=O)C(Cl)=C1Cl`, the outcome in assay [2], in [3], in assay [4], in [13], in assay [5] and in [6] was inactive. Besides, the call in [7], in assay [8], in assay [18], in assay [15], in [19] and in assay [9] was inactive. In addition, the outcome in [10], in assay [11] and in assay [16] was inactive. Besides, the AC50 was 13.7 µM (active) in assay [16]; 15.4 µM (active) and 34.8 µM (active) in assay [17].
Take `O=[N+]([O-])c1cc(C(F)(F)F)c(Cl)c([N+](=O)[O-])c1Cl`: the AC50 is 5.9 µM (active) in assay [1]; 11.1 µM (active) in assay [8]; 52.5 µM (active) in assay [9]; 13.3 µM (active) in assay [16]; 21 µM (active) in assay [17]; 46.1 µM (active) in assay [20]. The compound was classed as inactive in [12], in [13], in [5], in assay [6], in assay [7] and in assay [18]. Also, in [11], the outcome was inactive.
Take `CCNCC`: the result in assay [1], in [12], in assay [2], in assay [3], in assay [14] and in [5] was inactive. In addition, the call in assay [6], in assay [7], in [18], in [9], in [10] and in [11] was inactive.
With `CCCCCc1cc(O)cc(O)c1`, the outcome in assay [12], in assay [3], in assay [8], in [18], in [15] and in assay [19] was inactive. Also, the call in assay [9], in assay [11], in assay [16] and in assay [17] was inactive. Besides, the AC50 in [5] is 19.8 µM (active); in assay [16], 83.7 µM (active).
Turning to `O=[N+]([O-])O`, the result in assay [2], in assay [3], in assay [4], in assay [13], in assay [8] and in [18] was inactive. Further, in assay [20], the call was inactive.
